Reference: paper PMC7862700, “An all-to-all approach to the identification of sequence-specific readers for epigenetic DNA modifications on cytosine”

Tests used:
Test in all cases: DAPPL (digital affinity profiling via proximity ligation, sequencing); 10 mM Tris-HCl pH 7.5, 50 mM NaCl, 1 mM DTT, 4% glycerol, room temperature, 30 min; GST-TFs on glutathione beads, 16-mer random dsDNA library, 0.1% formaldehyde crosslink after washing; high values mean tight binding
Conditions in all cases: protein: recombinant; tags: N-terminal GST; dsDNA, one strand shown
ERF = target: T1, ERF (Homo sapiens, UniProt P50548 1-548)
T1 sequence: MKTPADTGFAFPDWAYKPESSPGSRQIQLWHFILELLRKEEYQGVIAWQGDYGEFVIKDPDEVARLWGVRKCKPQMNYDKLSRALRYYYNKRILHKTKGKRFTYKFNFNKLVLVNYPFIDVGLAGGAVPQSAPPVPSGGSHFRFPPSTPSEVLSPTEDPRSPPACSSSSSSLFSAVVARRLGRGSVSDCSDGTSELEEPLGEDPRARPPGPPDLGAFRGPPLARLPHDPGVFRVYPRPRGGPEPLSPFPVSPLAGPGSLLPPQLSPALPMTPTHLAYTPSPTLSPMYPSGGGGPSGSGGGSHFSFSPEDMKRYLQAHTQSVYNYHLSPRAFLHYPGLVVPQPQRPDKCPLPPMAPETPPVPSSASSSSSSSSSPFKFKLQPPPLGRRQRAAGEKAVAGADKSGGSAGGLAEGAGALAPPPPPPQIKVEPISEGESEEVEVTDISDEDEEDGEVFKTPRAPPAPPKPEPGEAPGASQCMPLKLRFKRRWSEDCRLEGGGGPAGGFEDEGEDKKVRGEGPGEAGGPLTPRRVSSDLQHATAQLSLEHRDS
Procedure, shortened: (§1)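 Binding signal is given per hexamer as its read frequency for a factor divided by its frequency in the tag-only sample. GST-fused human transcription factors were expressed in yeast, captured on glutathione beads, barcoded with DNA and pooled with that sample, then incubated with 200 nmole of a 16-mer random double-stranded DNA library in Tris/NaCl/DTT/glycerol buffer for 30 min at room temperature. The pools were then washed, crosslinked, proximity-ligated, amplified by PCR and sequenced on an Illumina NextSeq500.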

ETV3L = target: T2, ETV3L (Homo sapiens, UniProt Q6ZN32 1-361)
T2 sequence: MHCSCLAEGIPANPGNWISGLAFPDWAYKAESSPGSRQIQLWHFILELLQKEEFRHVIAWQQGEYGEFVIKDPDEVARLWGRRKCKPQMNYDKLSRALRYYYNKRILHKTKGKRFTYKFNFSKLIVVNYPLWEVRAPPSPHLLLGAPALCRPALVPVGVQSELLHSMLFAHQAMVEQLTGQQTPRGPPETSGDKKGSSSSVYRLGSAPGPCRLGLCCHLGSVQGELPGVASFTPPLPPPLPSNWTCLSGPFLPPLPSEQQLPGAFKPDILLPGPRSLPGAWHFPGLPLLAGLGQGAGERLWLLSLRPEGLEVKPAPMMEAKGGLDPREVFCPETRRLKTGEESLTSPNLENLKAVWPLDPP
Procedure, shortened: as §1

ETS2 = target: T3, ETS2 (Homo sapiens, UniProt P15036 1-469)
T3 sequence: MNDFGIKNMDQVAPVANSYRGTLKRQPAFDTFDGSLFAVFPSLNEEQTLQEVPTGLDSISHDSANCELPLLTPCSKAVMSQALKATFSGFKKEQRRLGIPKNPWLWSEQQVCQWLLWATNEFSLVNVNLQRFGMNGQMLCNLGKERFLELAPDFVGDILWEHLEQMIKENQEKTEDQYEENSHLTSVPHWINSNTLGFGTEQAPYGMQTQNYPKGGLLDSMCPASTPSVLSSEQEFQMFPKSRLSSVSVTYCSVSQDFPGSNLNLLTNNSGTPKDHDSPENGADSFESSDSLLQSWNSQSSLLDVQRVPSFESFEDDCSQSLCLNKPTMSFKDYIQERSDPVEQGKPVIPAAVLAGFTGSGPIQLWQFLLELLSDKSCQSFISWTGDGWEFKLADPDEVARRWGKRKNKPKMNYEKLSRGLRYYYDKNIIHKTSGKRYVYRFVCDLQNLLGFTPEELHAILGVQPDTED
Procedure, shortened: as §1

SPDEF = target: T4, SPDEF (Homo sapiens, UniProt O95238 1-335)
T4 sequence: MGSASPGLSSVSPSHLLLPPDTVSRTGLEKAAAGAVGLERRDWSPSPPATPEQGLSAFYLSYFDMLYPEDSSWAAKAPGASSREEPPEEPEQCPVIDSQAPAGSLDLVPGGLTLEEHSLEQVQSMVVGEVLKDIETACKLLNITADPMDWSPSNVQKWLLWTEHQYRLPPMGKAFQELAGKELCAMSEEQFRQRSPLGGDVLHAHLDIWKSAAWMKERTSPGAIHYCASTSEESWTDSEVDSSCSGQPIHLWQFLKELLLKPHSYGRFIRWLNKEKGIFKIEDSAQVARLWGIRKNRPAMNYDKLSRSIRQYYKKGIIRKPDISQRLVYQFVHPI
Procedure, shortened: as §1

ETV7 = target: T5, ETV7 (Homo sapiens, UniProt Q9Y603 1-341)
T5 sequence: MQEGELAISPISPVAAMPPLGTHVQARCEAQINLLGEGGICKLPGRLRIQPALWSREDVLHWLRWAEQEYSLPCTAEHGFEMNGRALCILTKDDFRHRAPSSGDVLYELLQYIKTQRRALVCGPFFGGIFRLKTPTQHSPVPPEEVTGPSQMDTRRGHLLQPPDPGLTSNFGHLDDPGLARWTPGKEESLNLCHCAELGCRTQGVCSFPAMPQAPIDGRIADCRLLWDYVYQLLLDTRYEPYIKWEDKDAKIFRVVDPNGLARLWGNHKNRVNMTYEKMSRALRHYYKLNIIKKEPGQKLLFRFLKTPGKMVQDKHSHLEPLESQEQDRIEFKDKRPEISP
Procedure, shortened: as §1

ELF5 = target: T6, ELF5 (Homo sapiens, UniProt Q9UKW6-2 1-255)
T6 sequence: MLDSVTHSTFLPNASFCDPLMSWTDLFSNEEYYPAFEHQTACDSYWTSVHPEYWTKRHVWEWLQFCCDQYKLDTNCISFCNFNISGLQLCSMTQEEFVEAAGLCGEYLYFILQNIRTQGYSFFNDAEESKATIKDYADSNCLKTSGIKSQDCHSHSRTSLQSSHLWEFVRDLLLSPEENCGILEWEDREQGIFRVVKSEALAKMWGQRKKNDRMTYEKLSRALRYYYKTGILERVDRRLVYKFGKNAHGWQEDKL
Procedure, shortened: as §1

ETV3 = target: T7, ETV3 (Homo sapiens, UniProt P41162-2 1-143)
T7 sequence: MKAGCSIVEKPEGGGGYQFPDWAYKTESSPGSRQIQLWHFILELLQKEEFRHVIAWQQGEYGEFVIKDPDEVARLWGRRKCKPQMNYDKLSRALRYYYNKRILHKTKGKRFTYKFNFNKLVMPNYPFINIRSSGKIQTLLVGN
Procedure, shortened: as §1

ETV6 = ETV6 (Homo sapiens, UniProt P41212 1-452)
Procedure, shortened: as §1

Chain of ETV6 (P41212 whole entry): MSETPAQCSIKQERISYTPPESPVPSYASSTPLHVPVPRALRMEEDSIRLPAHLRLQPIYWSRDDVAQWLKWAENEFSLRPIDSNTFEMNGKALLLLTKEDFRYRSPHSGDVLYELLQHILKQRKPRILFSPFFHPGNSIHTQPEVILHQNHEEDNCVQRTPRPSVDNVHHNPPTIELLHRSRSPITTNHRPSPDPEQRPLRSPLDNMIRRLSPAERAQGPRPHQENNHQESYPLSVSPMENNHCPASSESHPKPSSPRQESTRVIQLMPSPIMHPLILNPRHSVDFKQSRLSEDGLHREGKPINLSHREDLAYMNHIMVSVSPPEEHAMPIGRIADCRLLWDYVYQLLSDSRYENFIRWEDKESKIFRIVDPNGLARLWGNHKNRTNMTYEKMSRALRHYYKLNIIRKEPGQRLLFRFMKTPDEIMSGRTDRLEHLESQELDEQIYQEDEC

Sequence	binding signal (ERF)	binding signal (ETV3L)	binding signal (ETS2)	binding signal (SPDEF)	binding signal (ETV7)	binding signal (ELF5)	binding signal (ETV3)	binding signal (ETV6)
GAACAA	1.24 fold enrichment (6-mer frequency, TF over GST control)	1.2 fold enrichment (6-mer frequency, TF over GST control)	1.22 fold enrichment (6-mer frequency, TF over GST control)	1.14 fold enrichment (6-mer frequency, TF over GST control)	1.17 fold enrichment (6-mer frequency, TF over GST control)	1.23 fold enrichment (6-mer frequency, TF over GST control)	1.18 fold enrichment (6-mer frequency, TF over GST control)	1.25 fold enrichment (6-mer frequency, TF over GST control)
ATATGC	1.15 fold enrichment (6-mer frequency, TF over GST control)	1.11 fold enrichment (6-mer frequency, TF over GST control)	1.19 fold enrichment (6-mer frequency, TF over GST control)	1.14 fold enrichment (6-mer frequency, TF over GST control)	1.11 fold enrichment (6-mer frequency, TF over GST control)	1.12 fold enrichment (6-mer frequency, TF over GST control)	1.16 fold enrichment (6-mer frequency, TF over GST control)	1.12 fold enrichment (6-mer frequency, TF over GST control)
TTGCAT	1.37 fold enrichment (6-mer frequency, TF over GST control)	1.56 fold enrichment (6-mer frequency, TF over GST control)	1.42 fold enrichment (6-mer frequency, TF over GST control)	1.51 fold enrichment (6-mer frequency, TF over GST control)	1.35 fold enrichment (6-mer frequency, TF over GST control)	1.4 fold enrichment (6-mer frequency, TF over GST control)	1.49 fold enrichment (6-mer frequency, TF over GST control)	1.38 fold enrichment (6-mer frequency, TF over GST control)
CGCCTT	1.35 fold enrichment (6-mer frequency, TF over GST control)	1.29 fold enrichment (6-mer frequency, TF over GST control)	1.3 fold enrichment (6-mer frequency, TF over GST control)	1.3 fold enrichment (6-mer frequency, TF over GST control)	1.34 fold enrichment (6-mer frequency, TF over GST control)	1.52 fold enrichment (6-mer frequency, TF over GST control)	1.45 fold enrichment (6-mer frequency, TF over GST control)	1.52 fold enrichment (6-mer frequency, TF over GST control)
TAAACG	1.11 fold enrichment (6-mer frequency, TF over GST control)	1.07 fold enrichment (6-mer frequency, TF over GST control)	1.16 fold enrichment (6-mer frequency, TF over GST control)	1.11 fold enrichment (6-mer frequency, TF over GST control)	1.1 fold enrichment (6-mer frequency, TF over GST control)	1.1 fold enrichment (6-mer frequency, TF over GST control)	1.15 fold enrichment (6-mer frequency, TF over GST control)	1.14 fold enrichment (6-mer frequency, TF over GST control)
AAGAAA	1.24 fold enrichment (6-mer frequency, TF over GST control)	1.26 fold enrichment (6-mer frequency, TF over GST control)	1.24 fold enrichment (6-mer frequency, TF over GST control)	1.09 fold enrichment (6-mer frequency, TF over GST control)	1.26 fold enrichment (6-mer frequency, TF over GST control)	1.2 fold enrichment (6-mer frequency, TF over GST control)	1.16 fold enrichment (6-mer frequency, TF over GST control)	1.22 fold enrichment (6-mer frequency, TF over GST control)
TATTCC	1.49 fold enrichment (6-mer frequency, TF over GST control)	1.73 fold enrichment (6-mer frequency, TF over GST control)	1.58 fold enrichment (6-mer frequency, TF over GST control)	1.83 fold enrichment (6-mer frequency, TF over GST control)	1.66 fold enrichment (6-mer frequency, TF over GST control)	1.99 fold enrichment (6-mer frequency, TF over GST control)	1.64 fold enrichment (6-mer frequency, TF over GST control)	1.67 fold enrichment (6-mer frequency, TF over GST control)
TCTCTT	1.37 fold enrichment (6-mer frequency, TF over GST control)	1.49 fold enrichment (6-mer frequency, TF over GST control)	1.37 fold enrichment (6-mer frequency, TF over GST control)	1.32 fold enrichment (6-mer frequency, TF over GST control)	1.17 fold enrichment (6-mer frequency, TF over GST control)	1.39 fold enrichment (6-mer frequency, TF over GST control)	1.44 fold enrichment (6-mer frequency, TF over GST control)	1.36 fold enrichment (6-mer frequency, TF over GST control)
TTGCTT	1.18 fold enrichment (6-mer frequency, TF over GST control)	1.28 fold enrichment (6-mer frequency, TF over GST control)	1.19 fold enrichment (6-mer frequency, TF over GST control)	1.28 fold enrichment (6-mer frequency, TF over GST control)	1.45 fold enrichment (6-mer frequency, TF over GST control)	1.29 fold enrichment (6-mer frequency, TF over GST control)	1.43 fold enrichment (6-mer frequency, TF over GST control)	1.28 fold enrichment (6-mer frequency, TF over GST control)
ATTAAT	1.25 fold enrichment (6-mer frequency, TF over GST control)	1.18 fold enrichment (6-mer frequency, TF over GST control)	1.27 fold enrichment (6-mer frequency, TF over GST control)	1.23 fold enrichment (6-mer frequency, TF over GST control)	1.21 fold enrichment (6-mer frequency, TF over GST control)	1.18 fold enrichment (6-mer frequency, TF over GST control)	1.25 fold enrichment (6-mer frequency, TF over GST control)	1.3 fold enrichment (6-mer frequency, TF over GST control)
TTGGCA	1.19 fold enrichment (6-mer frequency, TF over GST control)	1.14 fold enrichment (6-mer frequency, TF over GST control)	1.13 fold enrichment (6-mer frequency, TF over GST control)	1.12 fold enrichment (6-mer frequency, TF over GST control)	1.09 fold enrichment (6-mer frequency, TF over GST control)	1.01 fold enrichment (6-mer frequency, TF over GST control)	1.17 fold enrichment (6-mer frequency, TF over GST control)	1.19 fold enrichment (6-mer frequency, TF over GST control)
CCCGAA	1.48 fold enrichment (6-mer frequency, TF over GST control)	1.35 fold enrichment (6-mer frequency, TF over GST control)	1.37 fold enrichment (6-mer frequency, TF over GST control)	1.31 fold enrichment (6-mer frequency, TF over GST control)	1.26 fold enrichment (6-mer frequency, TF over GST control)	1.32 fold enrichment (6-mer frequency, TF over GST control)	1.33 fold enrichment (6-mer frequency, TF over GST control)	1.36 fold enrichment (6-mer frequency, TF over GST control)
CTTCTT	1.53 fold enrichment (6-mer frequency, TF over GST control)	1.59 fold enrichment (6-mer frequency, TF over GST control)	1.35 fold enrichment (6-mer frequency, TF over GST control)	1.54 fold enrichment (6-mer frequency, TF over GST control)	1.44 fold enrichment (6-mer frequency, TF over GST control)	1.65 fold enrichment (6-mer frequency, TF over GST control)	1.6 fold enrichment (6-mer frequency, TF over GST control)	1.64 fold enrichment (6-mer frequency, TF over GST control)
TAGTAC	1.13 fold enrichment (6-mer frequency, TF over GST control)	1.1 fold enrichment (6-mer frequency, TF over GST control)	1.17 fold enrichment (6-mer frequency, TF over GST control)	1.14 fold enrichment (6-mer frequency, TF over GST control)	1.17 fold enrichment (6-mer frequency, TF over GST control)	1.17 fold enrichment (6-mer frequency, TF over GST control)	1.27 fold enrichment (6-mer frequency, TF over GST control)	1.22 fold enrichment (6-mer frequency, TF over GST control)
CTTCCG	6.13 fold enrichment (6-mer frequency, TF over GST control)	7.08 fold enrichment (6-mer frequency, TF over GST control)	8.04 fold enrichment (6-mer frequency, TF over GST control)	7.63 fold enrichment (6-mer frequency, TF over GST control)	7.48 fold enrichment (6-mer frequency, TF over GST control)	11.4 fold enrichment (6-mer frequency, TF over GST control)	8.47 fold enrichment (6-mer frequency, TF over GST control)	9.62 fold enrichment (6-mer frequency, TF over GST control)
